104 molecules from ChEMBL document CHEMBL3988442, “University of Dundee, Small-Polar-MMV Screening Library” (2021) can be followed below.

Each structure is given as a SMILES string. About 13,000 (27%) of roughly 48,000 compounds showed an effect of 50% or more. Some of the results follow.

The subject of this assay is Wolbachia pipientis. Description: Anti-Wolbachia Cell-Based Screen. The conditions noted are these: 5 µM. It is filed as functional. Further details: scale not given: in the data most compounds retested in dose-response had high values.
In the case of `CCn1cnnc1C1CCN(C(=O)COc2ccccc2)CC1`, the “Percent Effect” value is reported as 2.9%.

As to `Cc1nn(-c2ccccc2)c(C)c1CNC1CCc2ncnn2C1` (centres undefined), the “Percent Effect” value is reported as 1.377%.

Take `CC(=O)N1CCCCCC1C1CCN(Cc2nnc(C(C)(C)C)o2)CC1.Cl` (centres undefined): the “Percent Effect” value was -4.894%. To `CCc1ncc(C(=O)N2CCCC(c3nccn3CCOC)C2)cn1` (centres undefined) belongs -9.089%; to `CCOc1cc(C(=O)N2CC=C(c3ccc(O)cc3)CC2)ccn1`, -12.82%; to `O=C(c1cccs1)N1CCN(C(=O)c2ncoc2-c2ccco2)CC1`, -2.664%.

As to `CC1=Nc2c(c(=O)[nH]n2C2CCOCC2)C(c2cccc(Br)c2)S1` (centres undefined), the “Percent Effect” value was 2.755%. The same measure for `CCOc1ccc(C(=O)N(C)Cc2nccn2CC(F)(F)F)cc1`: 117.2%; for `COCCC1(C(=O)NCCc2nncn2C2CC2)CCC1`: -3.297%; for `O=C(COC(=O)Cc1cccs1)NCc1cccc(NC(=O)C2CC2)c1`: 2.841%. On to `CC(O)CN(CC(=O)NC1CCCCC1)c1ccccc1` (centres undefined), for which the “Percent Effect” value stood at -11.54%. The same measure for `Cn1ncc(NC(=O)c2noc3c2CCCC3)c1C(=O)N1CCCCC1`: 98.83%; for `CS(=O)(=O)N1CCCCCC1C1CCN(Cc2nc(C3CC3)no2)CC1` (centres undefined): -7.435%; for `Cc1cnn(CCNCC(=O)Nc2ccc(Cl)cn2)c1`: 6.715%. In the case of `Cc1cc2nc(C(=O)NCc3cccnc3N(C)C)cc(C)n2n1`, the “Percent Effect” value turned out to be -11.37%.

As for `CC(NCc1cnc(C2CCC2)s1)c1ccccc1-n1cccn1` (centres undefined), the “Percent Effect” value is reported as -10.15%. The same measure for `CC(CNC(=O)c1cccnc1Oc1cccnc1)N(C)C` (centres undefined): -15.37%. As to `CCN(Cc1nc2c(cnn2C)c(=O)[nH]1)Cc1ccco1`, the “Percent Effect” value is recorded as 83.36%. In the case of `CC1CCN(C(=O)NCC(=O)N(C)CC(F)(F)F)C1` (centres undefined), the “Percent Effect” value was found to be 103.3%. The same measure for `CCN(CC)C(=O)c1nc2c(s1)CCN(C(=O)CCC(=O)OC)CC2`: -10.26%; for `Cc1nn(C)c(Cl)c1C1CCCN1C(=O)c1ccc[nH]1` (centres undefined): 99.71%; for `CSC1(CNc2ccc(Br)cn2)CCOCC1`: -9.614%. For the molecule `Cc1ccc2c(n1)N(Cc1cccnc1)CCN(Cc1cnn(C)c1)C2`, the “Percent Effect” value is 105.8%. To `Cc1nnc(SCCC(=O)N(C)Cc2ccc(F)cc2Cl)[nH]1` belongs 5.698%; to `Cc1ccccc1OCC1CCCN(C(=O)Cc2c[nH]c(=O)[nH]c2=O)C1` (centres undefined), -4.345%.

Turning to `O=C(NCCCn1ccnc1)NCC(c1ccco1)N1CCCC1` (centres undefined), the “Percent Effect” value is listed as 97.42%.

Take `CCc1c(C)nc(C)nc1N1C[C@@H](CN(C)C)[C@@H](CO)C1`: the “Percent Effect” value was -2.089%. To `COc1cc2c(cc1C(=O)N1CC(c3ccncc3)C1)CCC2` belongs -5.879%; to `CSc1ccc(C(=O)N2CCOCC2c2c(C)nn(C)c2C)o1` (centres undefined), 94.08%; to `Cc1noc(C2(C)CCN(C(=O)C(C)C)CC2)n1`, 126.4%.

Regarding `Cc1cccc(OCCNC(=O)Cn2ccc(C)cc2=O)c1`, the “Percent Effect” value was found to be 104.8%. Take `CC(=O)Nc1ccc(Cl)c(C(=O)N(C)C(C)c2nccs2)c1` (centres undefined): the “Percent Effect” value is listed as 18.16%. To `COc1ccc(-c2ccnc3nc(N4CCCC4)[nH]c(=O)c23)cc1OC` belongs 143.1%. The same measure for `CNc1nc(N2CCC3(CCCNC3=O)C2)nc2c1CCC2` (centres undefined): -0.1969%; for `O=C(CS(=O)(=O)c1ccc(Cl)cc1)NC1CCCc2ccccc21` (centres undefined): 1.396%; for `Cn1cc(C(=O)N2CC[C@@H]3[C@@H]2CCN3Cc2ccccc2)cn1.O=C(O)C(F)(F)F`: -15.71%. To `Cn1cc(-c2nnc3sc(C4CC4)nn23)cn1` belongs 89.59%; to `CCc1ocnc1C(=O)N1CCOCC1CC(=O)c1ccccc1` (centres undefined), -28.11%. With `O=C(CO)N1CC2(CCN(c3ccccc3)C2)C1`, the “Percent Effect” value came to -2.652%. To `CNC(=O)c1c(C)cccc1NCc1nnc(C2CC2)o1` belongs -4.757%; to `Cc1nc(Cn2cncc(Br)c2=O)no1`, 4.078%; to `CC(CNS(N)(=O)=O)Oc1cccc(Cl)c1` (centres undefined), -1.116%.

Turning to `CC(Cn1cccn1)NCC(=O)NC1(C#N)CCCCC1` (centres undefined), the “Percent Effect” value came to 4.138%. As to `Cc1cc(C)n(C2CN(Cc3noc(-c4ccccc4)n3)C2)n1`, the “Percent Effect” value was -5.64%. The same measure for `O=C1CC2(CCN(C(=O)Cc3cc4c(cc3Cl)OCCO4)C2)C(=O)N1` (centres undefined): -1.867%; for `COC(=O)N1CCN(Cc2ccccc2Cl)CC1`: 0.9968%; for `Cc1c(F)cccc1S(=O)(=O)NCCN.Cl`: -3.419%. To `COc1cccc(S(=O)(=O)CCNC2CCc3ncnn3C2)c1` (centres undefined) belongs 109.9%; to `CN(C)S(=O)(=O)N1CCC[C@]2(C[C@@H](Oc3ccccn3)CO2)C1.O=C(O)C(F)(F)F`, -2.011%; to `CC(=O)N1CCCN(C(=O)c2ccn(-c3cccc(Cl)c3)n2)CC1`, 4.023%. The same measure for `Cn1nc(CNC(=O)c2nc3ccccc3s2)c2c1CCOC2`: -7.604%; for `OCc1cc2ccccc2nc1NC1CC=CC1`: -7.436%; for `Cc1nc(C)c(CNCC2CCCn3ccnc32)s1` (centres undefined): -11.09%. Turning to `Cc1ccc(C(=O)N2CC[C@@H]3CN(C4CCOCC4)CCO[C@@H]3C2)o1.O=C(O)C(F)(F)F`, the “Percent Effect” value is listed as 105.9%. To `CCN(C(C)=O)c1nc(CN2CCN(c3nccs3)CC2)cs1` belongs -119%. The same measure for `Cc1ccc(CNC(=O)NC2CCCN(c3ncccn3)C2)n1C` (centres undefined): 7.079%; for `COC(=O)N1CCCC(C(=O)N2CCCCC2)C1` (centres undefined): -8.373%; for `Cc1n[nH]c(C)c1NC(=O)c1cccc(OCC(F)(F)F)n1`: 9.795%.

As to `CNC(=O)C1CN(c2ncccn2)CCN1Cc1ccccc1` (centres undefined), the “Percent Effect” value was found to be 91.24%. For `Cc1nc(C2CCCN2C(=O)c2ccc(=O)n(C)n2)no1` (centres undefined), the “Percent Effect” value is on record as 4.232%. For `O=c1c2cccnc2cnn1CC(O)c1ccc(Br)cc1` (centres undefined), the “Percent Effect” value was -15.17%. To `CNC(=O)CN1CC[C@H]2CN(C(=O)c3cccn3C)C[C@H]2C1.O=C(O)C(F)(F)F` belongs 94.61%; to `CN1CCCc2cc(CNC(=O)c3ccc(-n4cnnc4)cc3)ccc21`, 119.3%. To `CCNC(=O)N(C)Cc1ccc(SC)c(OC)c1` belongs -16.12%; to `CC(C)C(=O)NCc1ccc(-n2cncn2)nc1`, -6.912%. Regarding `CN(C)c1ncc(I)c(C2CCCN2S(C)(=O)=O)n1` (centres undefined), the “Percent Effect” value came to 113.9%. The same measure for `Cc1ccc(C)c(CC(=O)NC2CCS(=O)(=O)CC2)c1`: -1.123%; for `CCC(=O)Nc1ccc2c(c1)CN(C(=O)c1ccco1)CC2`: 20.51%; for `CN(Cc1csc(-c2cccs2)n1)C(=O)CCn1ccc(=O)[nH]c1=O`: -14.37%.

On to `O=C(c1cc(C2CC2)[nH]n1)N1CCN(Cc2ccncc2)CC1`, for which the “Percent Effect” value worked out at 106.7%. To `Fc1cnc(N2C[C@H]3CCC[C@@]3(COc3ccccn3)C2)nc1.O=C(O)C(F)(F)F.O=C(O)C(F)(F)F` belongs -0.7444%. To `CC(Cc1ccc(C(F)(F)F)cc1)C(=O)N1CCCS1(=O)=O` (centres undefined) belongs -11.51%.

On to `CN(Cc1nc2ccccc2n1C)CC1CCCN1c1cccnn1` (centres undefined), for which the “Percent Effect” value is listed as -5.038%. The same measure for `CC(CC#N)N1CCN(C(=O)OC(C)(C)C)CC1` (centres undefined): -8.127%; for `CCOc1ccccc1C(CC(=O)Nc1ccc(C)cn1)NC(C)=O` (centres undefined): -11.24%. The same measure for `Cc1ccsc1C(=O)Nc1ccc(N2CCC(O)CC2)c(C#N)c1`: -13.01%; for `O=C(O)[C@H]1C[C@H](C(=O)NC2CC2)CN(Cc2ccc(-c3cc[nH]n3)s2)C1`: -5.985%. To `CNC(=O)c1noc(Cn2ncc3ccccc3c2=O)n1` belongs -3.773%; to `Cc1ncccc1C(=O)NC1CC(=O)N(CC(F)(F)F)C1` (centres undefined), -0.2034%; to `O=C(NCCN1CCOCC1)NCc1ccc(-n2cccn2)cc1`, -7.54%.

As for `Cc1n[nH]c(C)c1CCc1ccc(S(C)(=O)=O)cc1`, the “Percent Effect” value came to 1.11%. The same measure for `Cc1cc(N(C)Cc2ccsc2)n2nc(C)c(C)c2n1`: -6.917%; for `CC(C)Cc1cc(NC(=O)c2ccncc2)n(C)n1`: 97.89%. The same measure for `c1ccc(CCCn2ccnc2-c2cn(C3CCNCC3)nn2)nc1`: 103.3%; for `CC(C1CCN(Cc2cnc(-c3cccs3)nc2)CC1)N(C)C` (centres undefined): 1.758%; for `Cc1ccc2c(n1)N(CCN(C)C)CCN(C(=O)c1cscn1)C2.O=C(O)C(F)(F)F.O=C(O)C(F)(F)F`: 28.27%.

As for `OCCN1CCN(CC2(O)CCCCC2)CC1`, the “Percent Effect” value is reported as -8.643%. As for `COc1c(C2CCCN2C(=O)c2ccc(O)nc2)c(C)nn1C` (centres undefined), the “Percent Effect” value worked out at 97.38%. Regarding `CCn1ncc2c1C(COCC1CC1)N(Cc1ccccn1)CC2.O=C(O)C(F)(F)F.O=C(O)C(F)(F)F` (centres undefined), the “Percent Effect” value was 3.009%. To `Cc1ccc(N2CCc3sc(C(=O)N4CCOCC4)cc32)nn1` belongs 84.11%. The same measure for `Cc1cc(C(=O)N2C[C@@H]3CN(S(C)(=O)=O)CCO[C@@H]3C2)c(C)o1`: -7.965%; for `COCCC(=O)N1CC2(CCN(Cc3ccccc3Cl)CC2)C1.O=C(O)C(F)(F)F`: 7.796%; for `CC(NC(=O)c1cc(C(C)C)[nH]n1)C(=O)Nc1ccccc1` (centres undefined): -6.667%. The same measure for `CN(CCOCC1CC1)C(=O)Cn1cccc(C(F)(F)F)c1=O`: 10.84%.

As to `CCS(=O)(=O)N1CCC2(CC(=O)N(c3cccc(C)c3)C2)C1` (centres undefined), the “Percent Effect” value was -28.77%. To `O=C(C1CCCO1)N1C[C@@H]2CCN(c3cnccn3)C[C@@H]2C1.O=C(O)C(F)(F)F` (some centres undefined) belongs 102.5%; to `O=C(CCc1ccccc1)C1CCCN(C(=O)c2ncc(F)cc2F)C1` (centres undefined), -13.78%; to `CN(C1CCCCC1)S(=O)(=O)NC1CCN(c2ncccn2)CC1`, -8.607%. The same measure for `CN(CCO)Cc1nnc(C2CCN(C[C@H]3[C@@H]4CNC[C@@H]43)CC2)n1C`: -4.687%; for `OCC(CO)N1CCC(c2nccnc2Nc2cnccn2)CC1`: 132.8%. With `COCC1CCN(C(=O)c2cc(-c3ccco3)nc3c(Cl)cccc23)C1` (centres undefined), the “Percent Effect” value was -13.75%. On to `Cc1cc(C)c2c(N3CCN(Cc4ncccc4C)CC3)ncnc2n1`, for which the “Percent Effect” value is listed as -39.06%. The same measure for `CNC(=O)C1(CCCc2ccncc2)CCCCN1.Cl` (centres undefined): 104.3%. For `CC(C)c1cc(NCC(O)c2ccc(F)cc2)n2nccc2n1` (centres undefined), the “Percent Effect” value is -15.19%.
